Data on 91 compounds can be found in PubChem BioAssay AID504850 (National Center for Advancing Translational Sciences (NCATS), 2011).

About 1,200 (52%) of roughly 2,300 compounds were called active. Another 34% or so got no clear call; they are omitted. Calls come from the whole dose curve; as a rule, active = well fitted inhibition curve with a large enough effect; inconclusive = small, poorly fitted or top-dose-only effect, or effect the other way; inactive = no such curve, though single readings can be large or run the other way. So high a share suggests a set chosen from earlier hits. The list shows a part of the results.
Potency is the fitted concentration of half-maximal effect.

The nature of the assay: Confirmation screen for delayed death inhibitors of the malarial parasite plastid, 48 hour incubation. Note: nearly all actives have a fitted effect of over 65% in size. The note with it: P. falciparum-infected erythrocytes, luciferase growth; series mostly up to 28.7 µM. From the text:
The goal of this screen is to discover new antimalarial compounds that act by inhibiting the development of the apicoplast in the malarial parasite Plasmodium falciparum. The biochemical processes that make this organelle essential for erythrocytic stage parasites are not well understood. However, antibiotics, such as azithromycin and tetracycline, which target the apicoplast translational machinery, have a potent antimalarial effect. […] We have developed a cell-based assay that measures parasite growth based on the expression of an integrated copy of a firefly luciferase reporter. To detect small molecules that cause this "delayed death phenotype, erythrocytes infected with the luciferase-expressing parasites were incubated with compounds for either one or two generations, corresponding to 48 and 96 hours, respectively. Compounds that inhibit parasite growth in the second generation, but not the first, should be enriched in antimalarials that target the apicoplast. Growth inhibition is detected by a decrease in luciferase activity. MLPCN Grant: R21 NS059500 Assay Provider: David Fidock and Eric Ekland, Columbia University Keywords: NIH Roadmap, MLPCN, MLI, MLSMR, qHTS, NCGC, qHTS, malaria, luciferase, viability
Four microliters of culture medium (RPMI 1640 with 0.5% w/v Albumax (GIBCO), 24 mM sodium bicarbonate and 10 ug/mL gentamycin) were dispensed by a Multi-drop Combi into white solid 1536-well plates (Grenier) and 23 nL compound was added by a pin tool. Four microliters of infected erythrocytes (2% hematocrit, 0.1% parasitemia final concentration) in culture medium were dispensed and the plates incubated for 48 hours at 37 C in 5% CO2. Two microliters of luciferase detection reagent was added and luminescence was detected by a ViewLux (PerkinElmer) reader.
With `CCOC(=O)C1CCCN(C(=O)c2cc3cc4ccc(OC)cc4nc3o2)C1` (stereo unspecified), the Potency was 11.2 µM (active).
To `COc1ccc(N2CCN(C(=O)CSc3nc4cc(OC)c(OC)cc4cc3C#N)CC2)cc1` belongs 7.94 µM (active).
Take `O=C(N/N=C/c1ccc([N+](=O)[O-])cc1)c1cccc(N2CCCC2=O)c1`: the Potency is 11.2 µM (active).
Regarding `Cc1cccc(-n2ncc3c2CCCC3NC(=O)C2=CC(=O)CC(C)(C)O2)c1C` (stereo unspecified), the Potency was 15.8 µM (active).
To `O=C(NC1CCCCC1)c1ccc(CS(=O)Cc2ccccc2Cl)o1` (stereo unspecified) belongs 12.6 µM (active); to `Cc1cccc(Nc2nc3c(S(=O)(=O)c4ccccc4)nnn3c3ccccc23)c1C`, 4.47 µM (active).
`S=c1[nH]nc(-c2ccccn2)n1/N=C/c1ccc(-c2ccccc2Br)o1`: the Potency result was “inactive”.
For `COc1ccc(-c2cn(-c3ccccc3)c3[n+]2CCS3)cc1`, the Potency is 3.16 µM (active).
Turning to `Cn1c(=O)c(=O)n(C)c2cc(N3CCCCC3)c(NS(=O)(=O)c3ccc(Br)cc3)cc21`, the Potency was 11.2 µM (active).
As for `CC(=O)NCCC(=O)Nc1cc(S(=O)(=O)N2CCOCC2)ccc1Oc1ccccc1`, the Potency was 11.2 µM (active).
To `CCc1ccccc1Nc1nc(N)nc(COC(=O)CCC(=O)c2ccc(F)cc2)n1` belongs 8.91 µM (active).
To `CCC1CCCCN1CCCNC(=O)Cn1c(=O)c2cccn2c2cccnc21` (stereo unspecified) belongs “inactive”; to `CCOC(=O)Cn1nnnc1C(CC)N(Cc1cccs1)Cc1cc2ccc(OC)cc2[nH]c1=O` (stereo unspecified), 10 µM (active); to `O=C(Nn1c(-c2ccccc2)nc2ccccc2c1=O)c1ccco1`, “inactive”.
To `Cc1ccc(S(=O)(=O)N2CCN(c3ccc(C(=O)N4CCOCC4)cc3[N+](=O)[O-])CC2)cc1` belongs 7.08 µM (active).
In the case of `Cc1ccc(S(=O)(=O)Nc2cccc3ncccc23)s1`, the Potency was 5.01 µM (active).
Turning to `Nc1cccc2c1C(=O)N(C(=O)/C=C/c1ccc(F)cc1)C2=O`, the Potency entry is “inactive”.
For `CCOc1ccc(CCNC(=O)CCCn2nc(C)c3c(C)n(-c4ccccc4)nc3c2=O)cc1`, the Potency is 11.2 µM (active).
For the compound `O=C(c1cccc(S(=O)(=O)N2CCc3ccccc32)c1)N1CCN(c2ccccc2)CC1`, the Potency is 14.1 µM (active).
Regarding `CCCCN(C)C(=O)C1CCC(CNS(=O)(=O)c2ccc3c(c2)CC(C)N3C(=O)C2CC2)CC1` (stereo unspecified), the Potency was 12.6 µM (active).
As for `COCCn1c(SCC(=O)Nc2ncc(Cl)c(C)c2Cl)nc2ccccc21`, the entry is “inactive”; as for `COc1ccc(-c2c(-c3cc(OC)cc(OC)c3)n(C)c3ccc(-c4ccc5[nH]ccc5c4)cc23)cc1`, 8.91 µM (active); as for `CCOc1ccccc1NC(=O)C(CC)Sc1nc2ccsc2c(=O)n1CCC(=O)O` (stereo unspecified), 12.6 µM (active).
With `COc1ccc(Cl)cc1NC(=O)C1Cc2cc(S(=O)(=O)N3CCCC3)ccc2N1C(C)=O` (stereo unspecified), the Potency is 11.2 µM (active).
Take `CCSc1nnc(N2C(=O)c3ccc(C(=O)c4ccc(C(=O)O)cc4)cc3C2=O)s1`: the Potency result is “inactive”.
As for `O=S(=O)(c1ccc(F)cc1)N1CCN(c2nc(-c3ccc(F)cc3)cs2)CC1`, the Potency is 14.1 µM (active).
With `O=C(NCc1ccccn1)c1cc(-c2ccc(-c3ccccc3)cc2)nc2ccccc12`, the Potency was 15.8 µM (active).
As to `O=C(CCl)c1ccc2c(c1)CCN2C(=O)C1CCCCC1`, the Potency is 11.2 µM (active).
Regarding `Cc1nn(Cc2c(Cl)cccc2Cl)c(C)c1NC(=O)c1cc(C(C)C)on1`, the Potency was 12.6 µM (active).
Take `COc1ccccc1NC(=O)c1oc2ccccc2c1NC(=O)C1CC1`: the Potency is 8.91 µM (active).
For `COc1cc2cc(CN(Cc3cccs3)C(=S)Nc3ccc(C)cc3)c(=O)[nH]c2cc1OC`, the Potency was 10 µM (active).
`Cc1c(NC(=O)C(C)Sc2nccn2C)c(=O)n(-c2ccccc2)n1C` (stereo unspecified): the Potency result is “inactive”.
Consider `CCCCNc1nc2sc3c(c2c(=O)n1-c1cccc(Cl)c1)CCN(C)C3`, for which the Potency was 3.55 µM (active).
As to `CCOCCCn1c(C)nc2c(c1=O)c1nc3ccccc3nc1n2CCC1=CCCCC1`, the Potency was 7.08 µM (active).
For `CCC1S/C(=N/N=C/c2ccco2)N(Cc2ccccc2C)C1=O` (stereo unspecified), the Potency was 11.2 µM (active).
For `Cc1cccc(NC(=O)CSc2nc3ccccc3nc2N2CCCCC2)c1`, the Potency is 11.2 µM (active).
As for `CCC(=O)c1ccc(OCC(O)CNC(C)c2ccccc2)cc1` (stereo unspecified), the figure is 11.2 µM (active); as for `COc1ccc2[nH]c3c(NCCN(C(C)C)C(C)C)ncnc3c2c1`, 5.62 µM (active); as for `O=C1Nc2ccccc2/C1=C/C(=O)c1cccs1`, “inactive”.
As for `Cc1cc[n+]2cc(-c3cccc([N+](=O)[O-])c3)c(-c3cccc([N+](=O)[O-])c3)cc2c1`, the figure is 0.631 µM (active); as for `COc1cccc(/C=C2\SC(N3CCCC(C)C3)=NC2=O)c1OC` (stereo unspecified), 12.6 µM (active); as for `COc1ccc(CCNC(=O)/C(=C/c2cccnc2)NC(=O)c2ccccc2)cc1OC`, 12.6 µM (active).
As for `Cc1ccc(C2C3=C(CC(C)(C)CC3=O)N=C3c4ccccc4C(=O)C32)cc1` (stereo unspecified), the Potency was 8.91 µM (active).
As to `C=CCN(c1ccccc1)S(=O)(=O)c1cccc(C(=O)N2CC(C)CC(C)C2)c1` (stereo unspecified), the Potency is 14.1 µM (active).
Consider `O=C(/C(=C/c1ccc(Cl)cc1)c1nc2ccccc2[nH]1)c1ccccc1`, for which the Potency is 1.41 µM (active).
Consider `Cc1ccc(C)c(-c2nnc(OCC(=O)Nc3cc(C)on3)c3ccccc23)c1`, for which the Potency was 14.1 µM (active).
For the compound `O=C(CCl)Nc1cccc(Oc2cnccn2)c1`, the Potency is 4.47 µM (active).
Regarding `Cc1ccc(C)c(-c2cc(C(=O)Nc3nccs3)c3ccccc3n2)c1`, the Potency was 4.47 µM (active).
As to `CC[C@@H]1CC=C[C@H]2[C@H]1C(=O)N(Cc1ccccc1)[C@H]2c1ccoc1`, the Potency was 7.08 µM (active).
On to `CC1=C(C(=O)NC2CC(C)(C)Cc3c2cnn3-c2ccc(C)cc2)OCCO1` (stereo unspecified), for which the Potency is 12.6 µM (active).
As for `Cn1cnc([N+](=O)[O-])c1Sc1ccc(Br)cc1`, the entry is “inactive”; as for `Cc1ccc(C(=O)NC2CCCCC2)cc1S(=O)(=O)N1CCCC1`, 11.2 µM (active); as for `O=C(/C=C/c1ccncc1)c1ccc2c(c1)OCCO2`, 12.6 µM (active).
For `O=C(Cc1n[nH]c(=O)c2ccccc12)OCc1c(Cl)cccc1Cl`, the Potency entry is “inactive”.
Take `Cc1ccc(CNS(=O)(=O)c2ccc(C)s2)cc1`: the Potency result was “inactive”.
To `CSc1nnc2c3ccccc3n(CCc3ccccc3)c2n1` belongs 15.8 µM (active).
For `O=C(NC1CCCN(Cc2ccc(Cl)cc2)C1)c1cnc2ccccn2c1=O` (stereo unspecified), the Potency is 15.8 µM (active).
To `Cc1c(C(=O)N2CCC(n3nccc3NC(=O)C3CC3)CC2)[nH]c2ccc(Cl)cc12` belongs 11.2 µM (active).
With `OC(CN1C2=NCCN2c2ccccc21)c1ccc2c(c1)OCO2` (stereo unspecified), the Potency is 5.01 µM (active).
Consider `Cc1cccc[n+]1CC(=O)c1ccc(NC(=O)c2ccccc2)cc1`, for which the Potency is 7.94 µM (active).
On to `OC(c1cc(C(F)(F)F)nc2c(C(F)(F)F)cccc12)C1CCCCN1` (stereo unspecified), for which the Potency was 0.0447 µM (active).
To `CN(C)c1ccc(S(=O)(=O)N2CCCCC2)cc1NC(=O)C1=NN(c2ccccc2)C(=O)CC1` belongs 8.91 µM (active); to `Cc1ccc(NC(=O)/C(=C\c2ccc([N+](=O)[O-])cc2)NC(=O)c2ccccc2)cc1`, 10 µM (active).
In the case of `CN(C)S(=O)(=O)c1cccc(NC(=O)CSc2cccc3cccnc23)c1`, the Potency was 11.2 µM (active).
For the compound `N#CC(C#N)=C1C=CC=CN1/C(=C\c1ccco1)C(=O)c1ccc(Cl)cc1`, the Potency was 14.1 µM (active).
On to `Cc1cc(C)cc(NC(=O)c2ccc(CN3CCc4ccccc4C3)cc2)c1`, for which the Potency was 14.1 µM (active).
For `COc1cc(/C=C(/C#N)C(=O)NCc2ccccc2)cc(OC)c1OC`, the Potency was 14.1 µM (active).
As to `CCCc1nnc(NC(=O)c2nc(S(=O)(=O)Cc3cccc(C)c3)ncc2Cl)s1`, the Potency entry was “inactive”.
Turning to `COCCNC(=O)c1cccc(OC2CCN(Cc3ccc(C(C)C)cc3)CC2)c1`, the Potency is 14.1 µM (active).
Turning to `CCc1ccc(-c2cn(C3CCCCC3)c(=S)[nH]2)cc1`, the Potency was 14.1 µM (active).
As for `NCCCNc1nc(N)c([N+](=O)[O-])c(NC2CCCCC2)n1`, the Potency was 3.98 µM (active).
With `Cc1nc(-c2ccc(S(=O)(=O)N3CCCN(CCc4ccccc4)CC3)s2)cs1`, the Potency was 10 µM (active).
`CC(=O)c1ccc(NC(=O)C[n+]2cccc(C)c2)cc1`: the Potency result is “inactive”.
`COc1ccc(C(=O)CSc2nnc(C3CCCCC3)n2N)c(OC)c1`: the Potency was 8.91 µM (active).
`O=C(CCN1C(=O)/C(=C/c2ccccc2Cl)SC1=S)N1CCOCC1`: the Potency was 15.8 µM (active).
Consider `Cn1c(=O)c([N+](=O)[O-])c(-n2ccnc2)c2ccccc21`, for which the Potency was 12.6 µM (active).
For `O=C(O)c1ccccc1NS(=O)(=O)c1cccc(-n2sc3ccccc3c2=O)c1`, the Potency is 15.8 µM (active).
As to `COc1ccc(CCNC(=O)C(=O)NCC2OCCN2S(=O)(=O)c2ccc3c(c2)OCCO3)cc1OC` (stereo unspecified), the Potency is 11.2 µM (active).
Consider `CC1CCCN(c2ccc(F)cc2N)C1` (stereo unspecified), for which the Potency was 14.1 µM (active).
For `O=C1CN(C(=O)c2ccc(Cl)c(S(=O)(=O)N3CCc4ccccc43)c2)c2ccccc2N1`, the Potency was 12.6 µM (active).
To `COCCN(C(=S)Nc1ccc(OC)c(Cl)c1)C1CCN(C(C)C)CC1` belongs 14.1 µM (active); to `COc1ccc(Cn2c(O)c(C=Nc3ccc(O)cc3)c3ccccc3c2=O)cc1`, 10 µM (active); to `O[C@@H]1[C@@H](O)C=C2CCN3Cc4cc5c(cc4[C@H]1C23)OCO5` (stereo partly specified), 1.58 µM (active).
For `Cc1cc(C)c(OCC(O)CNC(C)(C)C)c(C)c1` (stereo unspecified), the Potency is 11.2 µM (active).
As for `C=C1C(=O)O[C@@H]2[C@H]1CC[C@H](C)[C@]1(O)CCC(=O)[C@@]21C`, the figure is 12.6 µM (active); as for `CCOC(=O)C(=Cc1ccc(Br)cc1)C(=O)OCC`, 10 µM (active); as for `CCOC(=O)C(Cc1ccccc1)C(=O)Nc1cccc2ccccc12` (stereo unspecified), 3.98 µM (active).
As for `Cc1ccnc(NCc2ccc(Cl)cc2)c1`, the entry is “inactive”; as for `COc1cnc(-c2ccccn2)nc1N(C)c1ccccc1`, 3.55 µM (active).
Consider `O=C(/C=C/Sc1ncn[nH]1)c1ccc(Cl)cc1`, for which the Potency is 12.6 µM (active).
For `COc1ccc(C)cc1NC(=O)CSCc1ccccc1C`, the Potency is 12.6 µM (active).
